Rows were chosen to be rich in hits. Some 10% of all compounds tested hit in one or more screens of this group.
MCF10A rerep = DNA re-replication induction in MCF 10a cells | Potency, µM (top dose mostly 46.1 µM), without a hit: at the top dose activity, positive = re-replication, hits mostly activators | 350,000 compounds, 2.9% hits | MCF 10A DNA re-replication, Hoechst nuclear intensity, 48 h | AID 624296; further: % of control where 0% means no effect; nearly all actives have a fitted effect of over 50% in size
VP16 counter = Gal4-VP16 reporter inhibition counter-screen | Potency, µM (highest dose often 53.6 µM), inactives show at the highest dose activity, negative = inhibition, actives largely listed as inhibitors | Drosophila S2 Gal4-VP16 UAS-luciferase, luminescence, 20 h | 310,000 compounds, 3.5% hits;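 further: Gal4-VP16 expression switched on by copper sulfate through the metallothionein promoter; on the % scale 0 is the no-effect control and ±100 the full control effect; nearly all actives have a fitted effect of over 50% in size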
RORg inh = ROR gamma (mouse) transcription inhibition | Drosophila S2 Gal4-RORgamma UAS-luciferase reporter, 20 h | Potency, µM (doses to about 53.6 µM), for inactives: at the top dose activity change, negative = inhibition, usual class: inhibitors | 310,000 compounds, 5.4% hits | P51450 | AID 2551; further: on the % scale 0 is the no-effect control and ±100 the full control effect; nearly all actives have a fitted effect of over 60% in size
Target sequence (P51450 whole entry, looked up, the tested form may be a part): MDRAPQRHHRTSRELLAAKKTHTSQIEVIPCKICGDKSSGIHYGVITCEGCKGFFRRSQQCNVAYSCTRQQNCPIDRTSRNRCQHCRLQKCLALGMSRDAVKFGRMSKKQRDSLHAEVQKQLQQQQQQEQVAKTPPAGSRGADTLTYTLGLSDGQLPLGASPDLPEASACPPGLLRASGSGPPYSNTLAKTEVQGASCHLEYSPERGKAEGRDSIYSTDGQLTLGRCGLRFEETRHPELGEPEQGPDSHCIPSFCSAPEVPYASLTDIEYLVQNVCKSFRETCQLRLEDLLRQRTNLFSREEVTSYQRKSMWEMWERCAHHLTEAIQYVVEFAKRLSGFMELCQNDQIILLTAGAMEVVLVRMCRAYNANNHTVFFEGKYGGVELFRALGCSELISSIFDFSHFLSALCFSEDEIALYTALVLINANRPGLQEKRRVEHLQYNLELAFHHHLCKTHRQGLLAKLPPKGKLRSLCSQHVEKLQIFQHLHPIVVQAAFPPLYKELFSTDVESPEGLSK
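Schneider cells (Drosophila), stable Gal4 DBD–ROR gamma + UAS-luc; 1 hr cmpd preincubation; Cu2+ induction 700 uM final; 20 hr ambient; luminescence.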
SW480 rereplic = induces DNA re-replication in SW480 colon adenocarcinoma cells. SW480 DNA re-replication, Hoechst DNA content imaging, 48 h. Potency, µM (doses to about 46.1 µM), inactives show at the top dose re-replication activation, usual class: activators. 340,000 compounds, 1.8% hits; further: % of control where 0% means no effect; nearly all actives have a fitted effect of over 55% in size
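Quantitative HTS format with DMSO vehicle controls; 48 hr drug incubation at 37 C, then 40 min Hoechst staining and scanning imager measurement at 405 nm excitation.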
ELG1 DNA repair = inhibitors of ELG1-dependent DNA repair in HEK293T cells. Potency, µM (highest dose often 46.1 µM), for the others: top-dose activity change, negative = inhibition, hits mostly inhibitors. 330,000 compounds, 2.3% hits. HEK293T ELG1-luciferase reporter, luminescence, 16 h; DNA damage induced by 5-fluorouridine; further: on the % scale 0 is the no-effect control and ±100 the full control effect; nearly all actives have a fitted effect of over 55% in size
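Step one: seed 2,000 cells per well. Step two: pin-transfer compound or DMSO alongside 5-fluorouridine. Step three: incubate 16 hr, 37 °C, 5% CO2. Step four: add ONE-Glo, wait 30 min, read luminescence.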
Active calls of the source: *; ! = not confirmed by another sample. The call rests on the fitted dose curve; in most records, active means well fitted curve in the direction sought with a large enough effect; inconclusive means small, poorly fitted or top-dose-only effect, or another doubt; inactive means no such curve, though single readings can be large; an effect the other way counts as inactive or inconclusive. Potency means the concentration at half of the fitted maximal effect.

COc1cc(NCCC(=O)c2cccs2)c(OC)cc1Cl was read as MCF10A rerep 20.6µM*, VP16 counter -21.3%, RORg inh -18.2%, SW480 rereplic inconclusive and ELG1 DNA repair -23.6%.
For CCN(CC)S(=O)(=O)c1ccc(Cl)c(NC(=O)COC(=O)c2cccn2C)c1 the results were MCF10A rerep 2.0%, VP16 counter -0.6%, RORg inh 11.7%, SW480 rereplic 3.4% and ELG1 DNA repair 14.6µM*.
CC(C)CCNC(=O)/C=C/c1ccc(Br)cc1 was read as MCF10A rerep 1.1%, VP16 counter 8.1%, RORg inh 33.7%, SW480 rereplic -9.2% and ELG1 DNA repair inconclusive.
CCOC(=O)C1(Cc2ccccc2)CCN(Cc2nccn2CC)CC1 was read as MCF10A rerep inconclusive, VP16 counter inconclusive, RORg inh 7.94µM*, SW480 rereplic inconclusive and ELG1 DNA repair -0.4%.
`CCC(C)(C)C1CCc2c(sc(NC(=O)c3ccccc3C(=O)O)c2C#N)C1` (stereo unspecified) gave MCF10A rerep 18.4µM*, VP16 counter -5.4%, RORg inh -33.4%, SW480 rereplic 14.6% and ELG1 DNA repair inconclusive.
For CCc1nc2ccccc2c(C(=O)OCC(=O)NCc2ccc3c(c2)OCO3)c1C the results were MCF10A rerep 15.5%, VP16 counter 1.8%, RORg inh 37.1%, SW480 rereplic -44.0% and ELG1 DNA repair inconclusive.
COc1cc2nc(=S)n3[nH]c(COc4ccccc4C)nc3c2cc1OC was read as MCF10A rerep 12.3%, VP16 counter 0.398µM*, RORg inh 0.199µM*, SW480 rereplic -5.2% and ELG1 DNA repair inconclusive.
COc1ccc(-c2csc(Nc3cccc(C)n3)n2)cc1 was read as MCF10A rerep 5.4%, VP16 counter inconclusive, RORg inh inconclusive, SW480 rereplic -1.9% and ELG1 DNA repair inconclusive.
Screening COC(=O)c1ccc(NC(=O)CCC(=O)c2ccc(F)cc2)cc1 returned MCF10A rerep 0.2%, VP16 counter 4.3%, RORg inh -7.2%, SW480 rereplic -17.9% and ELG1 DNA repair -9.5%.
For O=C(Nc1ccccc1)C1=C[C@@H](c2coc3ccccc3c2=O)C[C@@H](OCCCCO)O1 the results were MCF10A rerep -3.5%, VP16 counter -3.2%, RORg inh 15.5%, SW480 rereplic 0.4% and ELG1 DNA repair -2.1%.
For CSc1ccccc1C(=O)NCCSC(C)(C)C the results were MCF10A rerep 1.3%, VP16 counter 13.1%, RORg inh 34.1%, SW480 rereplic -1.9% and ELG1 DNA repair inconclusive.
CC(OC(=O)c1ccc(Cl)c(S(=O)(=O)N2CCOCC2)c1)C(=O)Nc1ccc(S(N)(=O)=O)cc1 (stereo unspecified) was read as MCF10A rerep -22.1%, SW480 rereplic -67.0% and ELG1 DNA repair -24.1%.
COc1ccccc1CN1CCNC(=O)C1CC(=O)N(C)Cc1cnccn1 (stereo unspecified) was read as MCF10A rerep -0.3%, VP16 counter 3.3%, RORg inh 5.6%, SW480 rereplic -4.1% and ELG1 DNA repair 3.2%.
Nc1ccc(-c2cc(-c3cccc(N)c3)nc(-c3ccccc3)n2)cc1 was read as MCF10A rerep 16.4µM*, VP16 counter -19.9%, RORg inh inconclusive, SW480 rereplic inconclusive and ELG1 DNA repair inconclusive.
For Cc1c(OC(C)C(=O)NCC(O)c2ccccc2)ccc2c3c(c(=O)oc12)CCCC3 (stereo unspecified) the results were MCF10A rerep -31.6%, VP16 counter -17.4%, RORg inh -6.2%, SW480 rereplic 11.9% and ELG1 DNA repair 14.6µM*.
`CCOC(=O)N1CCC(N2Cc3cccc(C(=O)NCc4ccc5c(c4)OCO5)c3C2=O)CC1` gave MCF10A rerep -5.3%, VP16 counter -3.6%, RORg inh 32.8%, SW480 rereplic -2.6% and ELG1 DNA repair 23.1µM*.
For COc1cc(C2c3cc4c(cc3OC(NCCc3ccccc3)C2C)OCO4)cc(OC)c1OC (stereo unspecified) the results were MCF10A rerep 1.03µM* and SW480 rereplic 1.03µM*.
Screening [O-]C1=N[N+](=C(c2ccccc2)c2ccccc2)C1 returned MCF10A rerep -1.7% and SW480 rereplic 4.0%.
C[C@@H]1C(=O)O[C@H]2[C@H](O)[C@@]34[C@H]5C[C@@H](C(C)(C)C)[C@]36[C@@H](OC(=O)[C@@H]6O)O[C@@]4(C(=O)O5)[C@@]12O was read as MCF10A rerep -1.1%, VP16 counter -0.6%, RORg inh -5.0%, SW480 rereplic 0.3% and ELG1 DNA repair -0.2%.
For CCCN(CCC)CCCNC(=O)CC(C(=O)N1CCc2ccccc21)n1ccnc1 (stereo unspecified) the results were MCF10A rerep 5.7%, VP16 counter -3.9%, RORg inh -12.6%, SW480 rereplic -2.9% and ELG1 DNA repair -11.4%.
CCC(C)C1NC(=S)N(Cc2ccccc2)C1=O (stereo unspecified) was read as MCF10A rerep 30.0%, VP16 counter inconclusive, RORg inh 10µM*, SW480 rereplic 2.5% and ELG1 DNA repair 10.1%.
Screening CC(C)(CN1CCNCC1)NS(=O)(=O)c1ccc(Cl)cc1 returned MCF10A rerep 11.6µM*, SW480 rereplic 3.6% and ELG1 DNA repair 10.7%.
`CCOC(=O)CSc1nnc2n(Cc3ccccc3)c(=O)c3c4c(sc3n12)CCC4` gave MCF10A rerep -39.9%, VP16 counter -8.4%, RORg inh inconclusive, SW480 rereplic -0.6% and ELG1 DNA repair 7.0%.
For COc1cc(-c2cc(C(=O)Nc3ccc(S(=O)(=O)Nc4ncccn4)cc3)c3ccccc3n2)cc(OC)c1OC the results were MCF10A rerep 4.6%, VP16 counter 11.2µM*, RORg inh -35.1%, SW480 rereplic -12.6% and ELG1 DNA repair -15.1%.
For Cc1c(C(=O)N2CCN(Cc3ccc4c(c3)OCO4)CC2)sc2ncnc(N3CCN(c4ccccc4F)CC3)c12 the results were MCF10A rerep -4.0%, VP16 counter -21.3%, RORg inh inconclusive, SW480 rereplic 11.8% and ELG1 DNA repair 6.51µM*.
O=C(CNC(=O)c1nc[nH]c1C(=O)N1CCNCC1)OCc1ccccc1 was read as MCF10A rerep 9.7%, SW480 rereplic -10.8% and ELG1 DNA repair 18.6%.
Screening O=C(O)CCCNC(=O)OCc1ccccc1 returned MCF10A rerep -0.6%, VP16 counter 6.31µM*, RORg inh inconclusive, SW480 rereplic -2.2% and ELG1 DNA repair -12.8%.
`CCOc1ccc2c(c1)c(=O)c(S(=O)(=O)c1ccc(CC)cc1)cn2C` gave MCF10A rerep 2.7%, VP16 counter 0.1%, RORg inh -25.8%, SW480 rereplic inconclusive and ELG1 DNA repair 0.5%.
Screening O=C(c1ccccc1)c1nc[nH]c1C(=O)Nc1ccccc1 returned MCF10A rerep 19.1%, VP16 counter 1.58µM*, RORg inh 0.708µM*, SW480 rereplic -0.9% and ELG1 DNA repair -16.4%.
